Sampled rows, rich in hits. Any-hit rate of the full collection: about 4.6%.
Lassa entry inh: qHTS for Inhibitors of binding or entry into cells for Lassa Virus | Lassa virus pseudotype entry inhibition, cell reporter | Potency, µM (highest dose often 37.9 µM), without a hit: top-dose activity change, negative = inhibition, hits mostly inhibitors | actives 1.2% (n = 300,000) | AID 540256, 2011; calls by dose curve; tested in HEK293 cells; also: nearly all actives have a fitted effect of over 50% in size
VACV Venus inh: qHTS for Stage-Specific Inhibitors of Vaccinia Orthopoxvirus: Venus Reporter Primary qHTS. Vaccinia virus Venus reporter expression, fluorescence. Potency, µM (top dose mostly 36.5 µM), inactives show at the highest dose activity change, negative = inhibition, hits mostly inhibitors. actives 0.46% (n = 330,000); calls by dose curve; tested in A549 cells; also: nearly all actives have a fitted effect of over 30% in size
HCV inh: qHTS Assay for Inhibitors of Hepatitis C Virus (HCV); Huh7.5.1 HCVcc-Cre infection, luciferase reporter, 44 h; Potency, µM (doses to about 41.8 µM), for inactives: at the highest dose activity change, negative = inhibition, usual class: inhibitors; actives 3.4% (n = 340,000); AID 651820, 2012; active = well fitted inhibition curve with a large enough effect; inconclusive = small, poorly fitted or top-dose-only effect, or another doubt; inactive = no such curve, though single readings can be large or run the other way
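Whole-lifecycle infectious HCVcc-Cre system; cells 1,000/well, compound then virus (~0.5 moi) added 4 h after plating, 44 h culture. Luciferase read 15 sec following 15 min substrate incubation, room temp.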
Marburg entry inh: qHTS for inhibitors of binding or entry into cells for Marburg Virus | Marburg virus pseudotyped entry inhibition, cell reporter | Potency, µM (series often up to 37.8 µM), without a hit: at the top dose activity change, negative = inhibition, hits mostly inhibitors | actives 1.8% (n = 300,000); calls by dose curve; tested in HEK293 cells
VACV mCherry inh: qHTS for Stage-Specific Inhibitors of Vaccinia Orthopoxvirus: mCherry Reporter Primary qHTS; Vaccinia virus mCherry reporter infection, fluorescence; Potency, µM (titrated, usually from 36.5 µM), without a hit: at the highest dose activity change, negative = inhibition, hits mostly inhibitors; actives 0.63% (n = 310,000); AID 720579, 2013; calls by dose curve; tested in A549 cells; also: nearly all actives have a fitted effect of over 35% in size
Active calls of the source: *; i = inactive; ? = inconclusive; · = no result given; [ ] = remark or other dose. % is scaled to controls: 0 for no effect and ±100 for the full control effect; potency is read from the fitted curve at half-maximal effect.

SMILES | Lassa entry inh | VACV Venus inh | HCV inh | Marburg entry inh | VACV mCherry inh
CCOC(=O)C(=CNc1cc(C)nn1-c1ccc(Cl)cc1)C(=O)OCC | ? | -1.8% | ? | -29.4%[46.1 µM] | -11.7%
Cc1ccccc1Nc1nc(N)nc(CCl)n1 | ? | ? | 1.26µM* | ? | ?
CCN(CC)c1ccc(/C=C(/C#N)c2nc3ccccc3[nH]2)c(OC(C)C)c1 | · | · | 2µM* | -2.7% | ·
CN(C)S(=O)(=O)c1cccc(NC(=O)c2ccccc2OCc2ccc(F)cc2)c1 | ? | -14.3% | 6.31µM* | -11.9%[46.1 µM] | -11.4%
O=C(Nc1nnc(-c2ccccc2)o1)c1ccc(Cl)cc1 | ? | -5.6% | -28.8% | 12.6µM* | -6.0%
COc1ccc(C(=O)N2CCc3[nH]nc(-c4ccccc4)c3C2)cc1 | -25.6%[46.1 µM] | -29.3% | 11.2µM* | 8.9%[46.1 µM] | -24.5%
CCN(CC)S(=O)(=O)c1ccc(C)c(NC(=O)CNc2cccc(S(=O)(=O)N3CCOCC3)c2)c1 | -10.3% | -4.9% | ? | 0.4%[46.1 µM] | -28.0%
O=C(CSc1nnc(-c2ccc(OC(F)F)cc2)o1)N1CCOCC1 | 28.3% | ? | ? | 2.3% | 15.8µM*
COc1cccc(-c2ccc3c(N)c(C(=O)NCc4ccc(Cl)cc4)sc3n2)c1 | 7.94µM* | -23.1% | · | -14.1%[46.1 µM] | ?
COc1ccc(CN2CCN(Cc3cc(=O)oc4cc(C)ccc34)CC2)c(OC)c1OC | -21.6%[46.1 µM] | -7.3% | ? | 14.1µM* | -13.1%
Cn1c(-c2ccccc2)c[n+]2c1-c1ccccc1C2 | · | -17.9% | 11.2µM* | · | ?
Fc1ccc(Nc2nccc(-c3c(-c4ccc(C(F)(F)F)cc4)nn4ncccc34)n2)cc1F | -4.2% | · | · | · | ·
Cc1ccc(OCC(=O)Nc2ccc3c(c2)nc(CCN2CCC(C)CC2)n3C)cc1 | ? | -29.6% | 12.6µM* | ? | -11.6%
COc1ccc(Nc2nc(-c3ccncc3)nc3ccccc23)cc1 | -9.6%[46.1 µM] | -21.4% | 6.31µM* | 2.82µM* | -10.3%
CCCCCc1ccc(CC(=O)Nn2c(C)nc3ccccc3c2=O)cc1 | -19.1% | -24.6% | ? | 0.7% | -29.7%
COc1cc(NC(=O)Cc2ccccc2)ccc1NC(=O)c1ccco1 | 0.0% | · | ? | 25.2% | ·
CC(=O)Nc1nnc(SCc2cc(=O)c3cccc(Cl)c3[nH]2)s1 | ? | -18.4% | · | · | -4.8%
N/C(=N\OC(=O)Nc1ccccc1)c1ncc([N+](=O)[O-])s1 | -18.4% | ? | 12.6µM* | ? | ?
O=c1c2c3c(sc2n(CCN2CCCC2)c(=O)n1Cc1ccco1)CCCCC3 | ? | · | 10µM* | ? | ·
COc1ccc(C(CNc2ccc(S(C)(=O)=O)cc2[N+](=O)[O-])N(C)C)cc1OC (configuration not stated) | 5.7%[46.1 µM] | -7.2% | 3.98µM* | -3.0%[46.1 µM] | -12.4%
COc1ccccc1N1CCN(CC(=O)Nc2ccc(CN3CCCCC3)cc2)CC1 | 0.3% | -14.6% | ? | ? | -1.8%
Cc1ccc(NC(=O)Cc2cc(C(=O)O)c3ccccc3n2)c(C)c1 | 14.6µM* | · | 12.6µM* | 11.6µM* | ·
COc1ccccc1N=Nc1nc(-c2ccccc2)c(-c2ccccc2)[nH]1 | ? | 14.5% | 11.2µM* | ? | i
COc1ccc(C(=O)Nc2ccccn2)cc1 | 13.4% | 15.5% | 3.6% | 18.4%[46.1 µM] | 10.2%
O=C(Nc1ccccc1)c1ccc2nc(-c3ccco3)c(-c3ccco3)nc2c1 | ? | -15.2% | 8.91µM* | -23.5% | 4.3%
SMILES | Lassa entry inh | VACV Venus inh | HCV inh | Marburg entry inh | VACV mCherry inh
COc1ccc(/C=C2\SC(=S)N(CCC(=O)Nc3ccc(O)cc3)C2=O)cc1 | ? | 15.7% | ? | 12.2% | -15.3%
CCn1c(SCC(=O)c2[nH]c(C)c(C(C)=O)c2C)nnc1-c1ccccc1 | -15.1% | ? | 5.62µM* | ? | ?
O=C(NCc1ccccn1)c1cnn(-c2nccc(-c3cc4ccccc4o3)n2)c1C1CC1 | · | -7.3% | · | · | -9.5%
Cc1c(C(=O)N2CCc3ccccc3C2)oc2ccc(S(=O)(=O)N3CCCCCC3)cc12 | ? | ? | 8.91µM* | ? | -18.8%
Cc1sc2nc(SCc3ccc(C(=O)O)cc3)n(Cc3ccco3)c(=O)c2c1C | -25.1% | -3.6% | 13.0% | ? | -5.7%
COc1cccc(CN2CCOc3ccc(CN4C[C@@H](C)O[C@@H](C)C4)cc3C2)c1OC | · | -13.3% | · | · | i
CSCCC(NS(=O)(=O)c1ccc2c(c1)oc(=O)n2C)C(=O)NCc1ccc(Cl)cc1 (configuration not stated) | 0.5%[46.1 µM] | -4.9% | · | · | -10.1%
COc1ccc(-c2cnc3c(NC=O)cc(-c4ccccc4)cn23)cc1OC | · | ? | · | · | 1.26µM*
Cc1nnc(SCC(=O)Nc2cc(C(C)(C)C)nn2-c2ccccc2)s1 | 1.1% | -11.4% | 8.4% | -32.6% | -10.6%
O=C(Cc1sc(-c2ccccc2Cl)nc1-c1ccccc1)Nc1ccc(F)cc1 | -29.0% | 2.3% | 7.94µM* | ? | ·
Cc1cccc(CNC(=O)c2cc3cc(S(=O)(=O)N4CCCCC4)ccc3n2C)c1 | -27.6%[46.1 µM] | -21.8% | · | · | -9.5%
O=C(/C=C/c1ccc(N2CCC(c3ccccc3)=N2)cc1)c1ccccc1 | -9.3% | i | ? | 2.5% | i
O=S(=O)(Nc1cccc2ncccc12)c1cccs1 | ? | ? | ? | ? | 12.6µM*
O=C(NC1C=CS(=O)(=O)C1)c1sc2ccccc2c1Cl (configuration not stated) | ? | ? | ? | 20.6µM* | 10µM*
Cc1ccc(S(=O)(=O)c2cccc(S(=O)(=O)N3CCOCC3)c2)cc1S(=O)(=O)N1CCOCC1 | 7.3% | -2.8% | 7.6% | 0.7% | -10.7%
COc1ccc(-c2csc(NC(=O)c3ccccc3C(=O)O)n2)cc1 | · | -13.5% | 14.8% | · | i
COc1ccc(-n2nc3c(N4CCC(C(=O)NCc5ccccc5C)CC4)nnc(C)c3c2C)cc1 | ? | ? | 11.2µM* | ? | -12.3%
O=C(COc1ccc(C(=O)c2ccccc2)cc1)NC1CCCCCC1 | ? | -15.0% | 11.2µM* | ? | -22.9%
COc1ccccc1CNc1ncnc2onc(-c3ccc(Cl)cc3)c12 | 1.6%[46.1 µM] | -10.6% | · | 2.0%[46.1 µM] | -21.1%
O=C(O)COc1ccccc1C(Nc1cccnc1)c1cc(Cl)c2cccnc2c1O (configuration not stated) | 26.6%[46.1 µM] | -2.1% | 2.1% | 16.6%[46.1 µM] | -2.0%
COc1ccc(Oc2nc(-c3ccccn3)nc3ccccc23)cc1 | ? | ? | 12.6µM* | ? | 4.47µM*
COc1cccc(OC)c1CN1CCC2(CCC(CNC(=O)c3ccn(C)n3)O2)CC1 (configuration not stated) | · | -12.9% | · | · | i
Cc1cc(C)nc(-n2nc(C)c3c2N(Cc2ccccc2C)C(=O)CC3c2ccc(Cl)cc2)n1 (configuration not stated) | -6.3%[46.1 µM] | -5.0% | · | 8.2%[46.1 µM] | 2.7%
O=S(=O)(c1ccc(NC(=S)NN=Cc2ccccc2O)cc1)N1CCCCC1 | 6.31µM* | ? | ? | ? | 12.6µM*
